Drawing on PubChem BioAssay, this text covers z-score and composite z-score for eight molecules.

Structures are written as SMILES. The source made the active and inactive calls.

The nature of assay [1]: optical density shifts of acrAB sulA E. coli – strain DRC41, OD650, 48 h, E. coli filamentation inducer project, primary screen (AID 1152).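 Note: E. coli MC1000 strain DRC41 lacking acrAB efflux pump and sulA.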 To be noted: higher = more signal, called active from +8 up or from −8 down.
Assay [2] can be described thus: probe aLefty1 binding on compound microarray – biochemical, small-molecule microarray, 635/667 nm fluorescence, primary screen (AID 1153).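 Note: score merges spot fluorescence with signal-to-noise ratio from the scanned slide images.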 The note with it: higher = more signal.
A short description of assay [3]: plasmodial surface anion channel blockers, osmotic lysis – cell-based, P. falciparum Indochina, OD700, 1 h, primary screen (AID 1154). The note with it: P. falciparum Indochina infected RBC osmotic lysis, higher = more signal, called active from +8 up or from −8 down.
The nature of assay [4]: plasmodial surface anion channel blockers, osmotic lysis – cell-based, P. falciparum Indochina, OD700, 2 h, primary screen (AID 1155).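 Note: lysis reports solute entry through the parasite surface anion channel PSAC.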 To be noted: P. falciparum Indochina infected erythrocytes, higher = more signal, called active from +8 up or from −8 down.
Assay [5] is described as follows: changes in parasitized red cell lysis, either direction – P. falciparum Indochina, OD700, 3 h, PSAC antagonist project, primary screen (AID 1156). To be noted: P. falciparum-infected erythrocytes, osmotic lysis, higher = more signal, called active from +8 up or from −8 down.
A short description of assay [6]: plasmodial surface anion channel blockers, osmotic lysis – cell-based, P. falciparum Indochina, OD700, 18 h, primary screen (AID 1157). To be noted: P. falciparum Indochina infected erythrocytes, osmotic lysis OD700, 18 h; higher = more signal, called active from +8 up or from −8 down.
Assay [7] in a line: S6 kinase pathway phospho-S6 level changes – cell-based, A549, cytoblot, luminescence, serum-stimulated, primary screen (AID 1158).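 Note: serum-stimulated A549 lung adenocarcinoma cells; signal is phosphorylated S6 detected by cytoblot immunostaining with HRP secondary.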 The note with it: 5 h, higher = more signal.
The target in assay [8] is NADPH oxidase 2 (Homo sapiens) (UniProt P04839). The assay can be described thus: compounds shifting NOX2 Amplex Red fluorescence – cell-based, HEK293-NOX2, PMA-stimulated, NOX inhibitor project, primary screen (AID 1159). Note: test concentration not given here. To be noted: 45 min, higher = more signal, called active from +8 up or from −8 down.
Chain of NADPH oxidase 2 (Homo sapiens) (P04839 whole entry, looked up): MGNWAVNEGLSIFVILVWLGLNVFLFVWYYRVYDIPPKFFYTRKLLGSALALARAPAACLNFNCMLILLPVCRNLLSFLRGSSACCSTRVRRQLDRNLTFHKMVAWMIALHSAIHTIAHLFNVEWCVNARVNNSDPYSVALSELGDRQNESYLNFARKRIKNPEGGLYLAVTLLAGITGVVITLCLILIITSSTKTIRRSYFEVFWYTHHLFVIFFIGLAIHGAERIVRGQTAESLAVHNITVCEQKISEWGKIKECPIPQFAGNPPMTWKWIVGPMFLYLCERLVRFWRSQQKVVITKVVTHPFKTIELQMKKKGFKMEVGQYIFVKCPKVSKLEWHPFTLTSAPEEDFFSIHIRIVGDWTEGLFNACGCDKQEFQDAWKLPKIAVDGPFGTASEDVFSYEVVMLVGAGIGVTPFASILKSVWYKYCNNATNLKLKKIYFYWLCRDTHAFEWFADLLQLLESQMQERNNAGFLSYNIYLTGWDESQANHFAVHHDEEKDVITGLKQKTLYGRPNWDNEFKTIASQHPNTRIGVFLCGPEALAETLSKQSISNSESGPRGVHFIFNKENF
Assay [9] has as its target NADPH oxidase 4 (Homo sapiens) (UniProt Q9NPH5). Put plainly: compounds shifting NOX4 Amplex Red fluorescence – cell-based, HEK293-NOX4, tetracycline-induced, NOX inhibitor project, primary screen (AID 1160). The note with it: HEK293-NOX4, Amplex Red H2O2 fluorescence, 45 min; higher = more signal, called active from +8 up or from −8 down.
The target of assay [10] is NADPH oxidase 5 (Homo sapiens) (UniProt Q96PH1). Put plainly: compounds shifting NOX5 Amplex Red fluorescence – cell-based, HEK293-NOX5, NOX inhibitor project, primary screen (AID 1161). To be noted: HEK293-NOX5, ionomycin, 45 min, higher = more signal.
Chain of NADPH oxidase 5 (Homo sapiens) (Q96PH1 whole entry, looked up): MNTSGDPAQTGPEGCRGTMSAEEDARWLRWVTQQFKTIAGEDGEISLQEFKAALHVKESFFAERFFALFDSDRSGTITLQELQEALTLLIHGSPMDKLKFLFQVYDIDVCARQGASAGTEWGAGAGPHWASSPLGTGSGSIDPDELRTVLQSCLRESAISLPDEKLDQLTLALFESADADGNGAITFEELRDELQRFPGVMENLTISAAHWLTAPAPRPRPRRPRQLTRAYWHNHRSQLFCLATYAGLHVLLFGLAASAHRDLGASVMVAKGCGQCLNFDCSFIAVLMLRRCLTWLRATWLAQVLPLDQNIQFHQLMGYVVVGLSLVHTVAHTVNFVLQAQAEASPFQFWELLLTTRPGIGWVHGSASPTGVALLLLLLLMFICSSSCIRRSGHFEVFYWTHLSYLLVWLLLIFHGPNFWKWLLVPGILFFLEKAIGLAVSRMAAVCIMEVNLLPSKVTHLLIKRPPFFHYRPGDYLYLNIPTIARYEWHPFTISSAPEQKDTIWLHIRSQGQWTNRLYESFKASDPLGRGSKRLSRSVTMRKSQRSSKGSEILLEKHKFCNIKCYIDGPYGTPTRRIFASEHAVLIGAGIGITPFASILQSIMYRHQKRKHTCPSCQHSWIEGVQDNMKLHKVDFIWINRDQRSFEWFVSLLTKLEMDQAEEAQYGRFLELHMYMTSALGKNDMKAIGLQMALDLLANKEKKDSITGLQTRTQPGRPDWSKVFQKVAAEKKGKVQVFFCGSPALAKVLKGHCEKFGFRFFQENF
Assay [11] in a line: compound effects on lung adenocarcinoma cell viability – A549, calcein-AM fluorescence, 48 h, basal, profiling panel (AID 1162). Note: test concentration not given here. The note with it: higher = more signal.
The nature of assay [12]: compound effects on differentiated 3T3-L1 adipocyte viability – cell-based, 3T3-L1 adipocytes, calcein-AM fluorescence, 48 h, basal, profiling panel (AID 1163). Note: test concentration not given here. The note with it: 3T3-L1 adipocytes viability, higher = more signal.
Assay [13] in a line: compound effects on hepatocellular carcinoma cell viability – HepG2, calcein-AM fluorescence, 48 h, basal, profiling panel (AID 1164). Note: test concentration not given here. The note with it: higher = more signal.
Assay [14] is described as follows: compound effects on multiple myeloma cell viability – MM1S, calcein-AM fluorescence, 48 h, basal, profiling panel (AID 1165).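 Note: viability of MM1S multiple myeloma cells under basal unstimulated conditions; test concentration not given here.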 To be noted: higher = more signal.
Assay [15] in a line: calcein-AM signal in unstimulated myeloma cells – cell-based, calcein-AM fluorescence, 48 h, PK04 Diversity Set, profiling panel (AID 1166).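 Note: cells grown under basal conditions without added stimulus; test concentration not given here.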 To be noted: RPMI8226 myeloma viability, higher = more signal.
The nature of assay [16]: JC-1 mitochondrial signal, unstimulated HepG2 cells – cell-based, JC-1 fluorescence, 24 h, 100 nL compound, profiling panel (AID 1167). Note: test concentration not given here. The note with it: HepG2 mitochondrial potential, higher = more signal.
The nature of assay [17]: JC-1 mitochondrial signal, unstimulated adipocytes – cell-based, JC-1 fluorescence, 3T3-L1 adipocytes, 24 h, 100 nL compound, profiling panel (AID 1168). Note: test concentration not given here. To be noted: JC-1 mitochondrial fluorescence, higher = more signal, called active from +8 up or from −8 down.
Assay [18] is described as follows: JC-1 mitochondrial signal, unstimulated myeloma cells – cell-based, JC-1 fluorescence, RPMI8226, 24 h, 100 nL compound, profiling panel (AID 1169). Note: test concentration not given here. The note with it: JC-1 mitochondrial potential fluorescence, higher = more signal.
The nature of assay [19]: JC-1 mitochondrial signal, unstimulated MM1S myeloma – cell-based, JC-1 fluorescence, 24 h, 100 nL compound, profiling panel (AID 1170). Note: test concentration not given here. The note with it: MM1S mitochondrial potential, higher = more signal.
Assay [20] in a line: resazurin metabolic signal in A549 cells – cell-based, resazurin fluorescence, 24 h, PK04 Diversity Set, profiling panel (AID 1171). Note: test concentration not given here. The note with it: A549 viability, higher = more signal, called active from +8 up or from −8 down. In general terms: Resazurin is reduced to fluorescent resorufin, in cell work by metabolically active cells.

Chain of NADPH oxidase 4 (Homo sapiens) (Q9NPH5 whole entry, looked up): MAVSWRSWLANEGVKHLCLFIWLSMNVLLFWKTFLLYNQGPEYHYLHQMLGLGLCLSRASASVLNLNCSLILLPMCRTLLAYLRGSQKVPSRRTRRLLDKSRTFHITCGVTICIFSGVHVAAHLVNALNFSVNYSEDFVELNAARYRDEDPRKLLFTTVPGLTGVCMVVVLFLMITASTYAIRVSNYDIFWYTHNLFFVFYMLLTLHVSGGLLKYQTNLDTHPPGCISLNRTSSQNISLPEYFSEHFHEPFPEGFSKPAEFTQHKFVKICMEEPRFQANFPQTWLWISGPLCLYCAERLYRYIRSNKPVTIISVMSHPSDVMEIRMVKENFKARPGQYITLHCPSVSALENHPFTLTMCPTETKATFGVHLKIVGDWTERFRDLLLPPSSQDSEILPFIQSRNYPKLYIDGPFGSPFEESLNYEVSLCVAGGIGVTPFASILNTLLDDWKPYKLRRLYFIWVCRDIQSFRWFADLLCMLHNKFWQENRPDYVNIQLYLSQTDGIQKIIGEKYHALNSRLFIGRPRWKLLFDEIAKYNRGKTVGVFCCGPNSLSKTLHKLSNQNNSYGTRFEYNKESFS

For `CC=CC(O)C1C=CC2C(=O)NC(=O)C2N1Nc1ccccn1` (stereo not given), the z-score in [1] is -0.576 (inactive); in [3], -0.335 (inactive); in assay [4], -0.0554 (inactive); in assay [5], 0.0091 (inactive); in assay [6], 0.998 (inactive); in assay [7] it was -0.966. In addition, the z-score was -1.39 (inactive) in [8]; -1.87 (inactive) in [9]; -1.74 in [10]; 0.0403 in [11]; -1.24 in [12]; -0.154 in assay [13]. Further, the z-score in assay [14] was -0.228; in assay [15] it was -0.496; in assay [16] it was 0.0853; in [17] it was -0.288 (inactive); in assay [18], 0.137; in assay [19], -0.121. Also, the z-score in assay [20] was -1.14 (inactive). For the same molecule, the composite z-score in assay [2] is -0.0061.
Take `C[C@@]12COC[C@]13C=C(Br)[C@H](C2)[C@@]1(CO1)C3=O`: the z-score was -0.745 (inactive) in assay [1]; -0.526 (inactive) in assay [3]; -0.0824 (inactive) in assay [4]; -0.347 (inactive) in assay [5]; -0.161 (inactive) in [6]; -0.788 in assay [7]. Also, the z-score in assay [8] was 0.51 (inactive); in [9], 0.527 (inactive); in assay [10] it was 0.119; in assay [11], 0.109; in assay [12], -0.245; in [13], -0.318. For the same molecule, the z-score in assay [14] was -1.75; in [15] it was -0.31; in [16], -1.47; in assay [17] it was -0.24 (inactive); in assay [18], 0.253; in assay [19], -1.12. The z-score in [20] was -0.557 (inactive). Besides, the composite z-score in assay [2] is -0.0003.
In the case of `COCCOC(=O)N1C(=O)[C@@]2(c3cc(C#CCNC(N)=O)ccc31)[C@H](c1ccc(OCCO)cc1)N1[C@H](c3ccccc3)[C@H](c3ccccc3)OC(=O)[C@H]1[C@@H]2C(N)=O`, the z-score was 0.336 (inactive) in assay [1]; 4.37 (inactive) in assay [3]; 1.02 (inactive) in [4]; -0.383 (inactive) in assay [5]; 0.0173 (inactive) in assay [6]; -0.412 in assay [7]. The z-score in assay [8] is 1.84 (inactive); in assay [9] it was 1.34 (inactive); in [10] it was 0.646; in assay [11] it was 0.586; in assay [12], -0.0118; in [13], 0.334. Further, the z-score in [14] was -1.24; in assay [15], -0.668; in assay [16], -1.7; in assay [17] it was 0.407 (inactive); in [18], -0.185; in assay [19] it was -0.604. For the same molecule, the z-score in assay [20] was 0.266 (inactive). This molecule also had a composite z-score in assay [2] of -0.346.
For the molecule `COCCOC(=O)N1C(=O)[C@@]2(c3cc(C#CCNC(N)=O)ccc31)[C@H](c1ccc(O)cc1)N1[C@H](c3ccccc3)[C@H](c3ccccc3)OC(=O)[C@H]1[C@@H]2C(=O)N1CCN(c2ncccn2)CC1`, the z-score is -0.279 (inactive) in assay [1]; 2.78 (inactive) in [3]; 1.32 (inactive) in assay [4]; 0.528 (inactive) in [5]; 0.973 (inactive) in assay [6]; -0.43 in assay [7]. Besides, the z-score in assay [8] was 1.23 (inactive); in [9], -0.121 (inactive); in assay [10] it was 1.13; in [11], -0.652; in assay [12] it was -0.901; in assay [13], 0.527. Also, the z-score in assay [14] is -0.0396; in assay [15] it was -1.05; in assay [16] it was -2.34; in [17], 0.703 (inactive); in assay [18] it was -0.322; in [19], -1.14. For the same molecule, in [20], the z-score is -0.163 (inactive). In assay [2], this molecule returned a composite z-score of -0.191.
In the case of `C[C@]1(C(=O)NCC(F)(F)F)c2ccccc2C(=O)N(Cc2ccccc2)[C@H]1c1ccc(CO)cc1`, the z-score in assay [1] is 0.588 (inactive); in assay [3], 2.28 (inactive); in [4], 0.0336 (inactive); in [5], -0.201 (inactive); in assay [6], -0.162 (inactive); in assay [7] it was -0.617. Moreover, the z-score in assay [8] was -0.0434 (inactive); in [9], 0.431 (inactive); in assay [10] it was 0.17; in [11] it was -0.431; in [12], -0.2; in assay [13] it was 0.57. For the same molecule, the z-score in assay [14] is -0.503; in assay [15], 0.514; in assay [16], 1.97; in assay [17] it was 0.113 (inactive); in [18] it was 0.824; in [19] it was -1.07. Further, the z-score in [20] was 0.0906 (inactive). This molecule also yielded a composite z-score in assay [2] of 0.382.
For the molecule `O=C(CS)NCCCCCNC(=O)[C@@H]1C[C@@H]2C(=O)N[C@@H](Cc3ccccc3)C(=O)N2[C@@H]1c1cccc(OCCO)c1`, the z-score in assay [1] is -0.145 (inactive); in [3] it was 2.5 (inactive); in assay [4], 0.148 (inactive); in assay [5], -0.395 (inactive); in assay [6], -0.0429 (inactive); in assay [7] it was -0.16. In addition, the z-score is 1.73 (inactive) in [8]; 0.924 (inactive) in assay [9]; 0.226 in assay [10]; 0.688 in assay [11]; -0.284 in assay [12]; 1.18 in assay [13]. The z-score in [14] is 0.57; in assay [15], 0.521; in assay [16], 1.51; in assay [17] it was 0.19 (inactive); in [18], -0.203; in assay [19] it was -0.156. In addition, the z-score in assay [20] was -0.488 (inactive). Also, the composite z-score in assay [2] was -1.01.
For the molecule `Cc1ccc(S[C@]2(C(=O)NCC(C)C)CC(=O)N(C3Cc4ccccc4C3)[C@@H]2c2ccc(CO)cc2I)cc1`, the z-score in [1] was -0.715 (inactive); in [3] it was 2.92 (inactive); in assay [4] it was 0.768 (inactive); in assay [5] it was 0.708 (inactive); in [6] it was 0.475 (inactive); in assay [7] it was -0.447. The z-score in assay [8] is 1.25 (inactive); in [9], 0.0492 (inactive); in assay [10], 1.47; in assay [11], 0.168; in assay [12] it was -0.492; in assay [13], -0.455. Moreover, the z-score in assay [14] was -2.37; in [15], -2.6; in assay [16] it was -0.534; in [17], -0.233 (inactive); in assay [18], -0.107; in assay [19], -1.76. Besides, the z-score in assay [20] was -0.105 (inactive). In addition, in [2], the composite z-score is -0.192.
Regarding `COc1cc2c(cc1OC)CN(C(=O)[C@@H]1[C@H]3C(=O)O[C@H](c4ccccc4)[C@H](c4ccccc4)N3[C@H](c3ccc(O)cc3)[C@@]13C(=O)Nc1ccc(C#CCCO)cc13)CC2`, the z-score in assay [1] is -0.0186 (inactive); in [3], 0.125 (inactive); in assay [4], 0.448 (inactive); in assay [5], 1.16 (inactive); in [6], 0.165 (inactive); in [7], -0.42. Also, the z-score is 0.777 (inactive) in [8]; 0.152 (inactive) in assay [9]; 0.532 in [10]; -0.446 in assay [11]; -0.423 in [12]; -0.314 in [13]. In addition, the z-score was -0.0118 in assay [14]; 0.191 in assay [15]; -2.29 in assay [16]; 0.0304 (inactive) in assay [17]; -0.294 in [18]; -0.492 in assay [19]. Besides, in [20], the z-score is 0.156 (inactive). Besides, the composite z-score in [2] is -0.149.
